Source: PubChem BioAssay (Tox21)
Where “and” joins values, the source holds several entries; their conditions need not be identical. Identical values can stand only once. Results filed as inconclusive are left out. Entries that show only a call come without a potency. Where a structure was tested more than once in an assay, its records may differ in their call. Calls of active or inactive are those of the source. The call rests on the fitted dose curve; in most records, active means well fitted curve in the direction sought with a large enough effect in the repeat runs; inconclusive means weak or mixed curves; inactive means no such curve, though single readings can be large; an effect the other way counts as inactive or inconclusive.

What was measured:
[1] = qHTS RealTime-Glo MT Cell Viability Assay in HepG2 cells - 40 hour (AID 1224870); further: nearly all actives have a fitted effect of over 50% in size
Method in brief: (§1)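 Real-time viability: cells seeded at 600 per well together with NanoLuc and cell-permeant prosubstrate, compounds added after 5 h incubation. Luminescence tracked at 0, 8, 16, 24, 32 and 40 h of exposure.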

[2] = A CellTox Green Cytotoxicity Assay to monitor cytotoxicity in HEK293 cells - 40 hour (AID 1224871); further: nearly all actives have a fitted effect of over 45% in size; further: potency means the concentration at half of the fitted maximal effect
Method in brief: (§2)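 Nonlytic real-time cytotoxicity: HEK293 + CellTox Green reagent plated, 5 h preincubation, pintool compound addition (23 nL in DMSO), 37 C for 40 h, fluorescence measured at successive time points.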

[3] = qHTS RealTime-Glo MT Cell Viability Assay in HEK293 cells - 16 hour (AID 1224872); further: nearly all actives have a fitted effect of over 50% in size; further: potency means the concentration at half of the fitted maximal effect
Method in brief: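 Luminescence generated by NanoLuc from substrate produced by living HEK293 cells served as the viability signal. Each value reflects the reading at its stated time point during continuous 40 h compound exposure at 37 C.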

[4] = qHTS RealTime-Glo MT Cell Viability Assay in HepG2 cells - 8 hour (AID 1224873); further: nearly all actives have a fitted effect of over 55% in size
Method in brief: as §1

[5] = qHTS RealTime-Glo MT Cell Viability Assay in HEK293 cells - 40 hour (AID 1224874); settings: RealTime-Glo luminescence; max response: stronger effect = lower value; further: nearly all actives have a fitted effect of over 50% in size; further: potency means the concentration at half of the fitted maximal effect
Method in brief: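 Cells were seeded together with NanoLuc luciferase and a prosubstrate that viable cells reduce to a luciferase substrate. After a 5 h incubation at 37 C/5% CO2, compounds were added and luminescence was measured repeatedly during 40 h of treatment.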

[6] = A CellTox Green Cytotoxicity Assay to monitor cytotoxicity in HEK293 cells - 24 hour (AID 1224875); further: series mostly up to about 77 µM; nearly all actives have a fitted effect of over 45% in size
Method in brief: as §2

[7] = A CellTox Green Cytotoxicity Assay to monitor cytotoxicity in HepG2 cells - 16 hour (AID 1224876); further: nearly all actives have a fitted effect of over 45% in size; further: potency means the concentration at half of the fitted maximal effect
Method in brief: (§3)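 Read-out is fluorescence of a cyanine dye excluded from live cells that stains DNA of dead HepG2 cells, with signal proportional to cytotoxicity. Plates were read at 0, 8, 16, 24, 32 and 40 h after compound addition.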

[8] = qHTS RealTime-Glo MT Cell Viability Assay in HepG2 cells - 32 hour (AID 1224877); further: nearly all actives have a fitted effect of over 55% in size
Method in brief: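 Tox21 10K library screened in qHTS format on HepG2 cells carrying RealTime-Glo reagents. Compounds were added after a 5 h preincubation, and the luminescent signal from continuous culture was measured repeatedly during 40 h treatment.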

[9] = A CellTox Green Cytotoxicity Assay to monitor cytotoxicity in HepG2 cells - 24 hour (AID 1224878); further: nearly all actives have a fitted effect of over 45% in size; further: potency means the concentration at half of the fitted maximal effect
Method in brief: as §3

[10] = A CellTox Green Cytotoxicity Assay to monitor cytotoxicity in HepG2 cells - 40 hour (AID 1224879); further: nearly all actives have a fitted effect of over 40% in size; further: potency means the concentration at half of the fitted maximal effect
Method in brief: as §3

Structure (SMILES)	Potency [1]	Potency [2]	Potency [3]	Potency [4]	max response [5]	Potency [6]	Potency [7]	Potency [8]	Potency [9]	Potency [10]	Potency [5]
NC(=O)NNc1ccccc1	inactive	inactive	inactive	inactive	15.8% (inactive) and 8.69% (inactive)	inactive	inactive	inactive	inactive	inactive	–
C=C(C)C(=O)OCC(CC)(COC(=O)C(=C)C)COC(=O)C(=C)C	inactive	inactive and 42.9 µM (active)	inactive	inactive	2.46% (inactive) and 6.81% (inactive)	–	inactive and 42.9 µM (active)	inactive	inactive and 38.2 µM (active)	inactive and 42.9 µM (active)	–
C=C(C)C(=O)OCCC[Si](OC)(OC)OC	inactive	inactive	–	inactive	1.98% (inactive) and 0.0703% (inactive)	inactive	inactive	inactive	inactive	inactive	–
C[C@@H](O)[C@H]1C(=O)N2C(C(=O)O)=C(S[C@@H]3CN[C@H](C(=O)N(C)C)C3)[C@H](C)[C@H]12	inactive	inactive	–	inactive	2.43% (inactive) and 4.85% (inactive)	inactive	inactive	inactive	inactive	inactive	–
Cc1ccc(C)c(C)c1	inactive	inactive	inactive	inactive	7.97% (inactive) and 2.35% (inactive)	inactive	inactive	inactive	inactive	inactive	–
OCCOCCOCCOCCO	inactive	inactive	inactive	inactive	0.824% (inactive) and 6.75% (inactive)	inactive	inactive	inactive	inactive	inactive	–
CCCCCC/C=C/CCCCCCCC(=O)O	inactive	inactive	inactive	inactive	2.68% (inactive) and -1.87% (inactive)	inactive	inactive	inactive	inactive	inactive	–
NC(=O)/N=N/C(N)=O	inactive	inactive	inactive	inactive	1.69% (inactive) and 1.16% (inactive)	inactive	inactive	inactive	inactive	inactive	–
CCCCCCCCCCC=CC1CC(=O)OC1=O (stereo not drawn)	inactive	inactive	–	inactive	0.806% (inactive) and -0.583% (inactive)	inactive	inactive	inactive	inactive	inactive	–
CCCCNC(N)=O	inactive	inactive	inactive	inactive	5.63% (inactive) and 4.35% (inactive)	inactive	inactive	inactive	inactive	inactive	–
C[C@@H]1O[C@@H](OC[C@H]2O[C@@H](Oc3c(-c4ccc(O)c(O)c4)oc4cc(O)cc(O)c4c3=O)[C@H](O)[C@@H](O)[C@@H]2O)[C@H](O)[C@H](O)[C@H]1O	inactive	inactive	–	inactive	-1.83% (inactive) and 0.783% (inactive)	inactive	inactive	inactive	inactive	inactive	–
CC(=O)[C@@]1(O)CC[C@H]2[C@@H]3CCC4=CC(=O)CC[C@]4(C)[C@H]3CC[C@@]21C	inactive	inactive	inactive	inactive	–	inactive	inactive	inactive	inactive	inactive	–
O=Nc1ccc(O)cc1	inactive	inactive	inactive	inactive	2.25% (inactive)	inactive	inactive	inactive	inactive	inactive	–
NCCNCCNCCNCCN	inactive	inactive	inactive	inactive	1.39% (inactive) and 5.6% (inactive)	inactive	inactive	inactive	inactive	inactive	–
Cc1cc(=O)[nH]c(C(C)C)n1	inactive	inactive	–	inactive	1.9% (inactive) and -0.481% (inactive)	inactive	inactive	inactive	inactive	inactive	–
CCCCOCCO	inactive	inactive	inactive	inactive	3.58% (inactive) and 5.47% (inactive)	inactive	inactive	inactive	inactive	inactive	–
CC#C[C@]1(O)CC[C@H]2[C@@H]3CCC4=CC(=O)CCC4=C3[C@@H](c3ccc(N(C)C)cc3)C[C@@]21C	inactive	inactive	49 µM (active)	inactive	–	inactive	inactive	–	inactive	inactive	49 µM (active)
Cc1cc(O)cc(C)c1Cl	inactive	inactive	inactive	inactive	-8.32% (inactive) and -0.996% (inactive)	inactive	inactive	inactive	inactive	inactive	–
COCC(C)O (stereo not drawn)	inactive	inactive	inactive	inactive	-1.03% (inactive) and -1.56% (inactive)	inactive	inactive	inactive	inactive	inactive	–
CC(=O)Nc1ccc(C(=O)O)cc1	inactive	inactive	inactive	inactive	0.373% (inactive) and -0.782% (inactive)	inactive	inactive	inactive	inactive	inactive	–

Structure (SMILES)	Potency [1]	Potency [2]	Potency [3]	Potency [4]	max response [5]	Potency [6]	Potency [7]	Potency [8]	Potency [9]	Potency [10]	Potency [5]
CC1Cc2ccccc2N1NC(=O)c1ccc(Cl)c(S(N)(=O)=O)c1 (stereo not drawn)	inactive	inactive	–	inactive	3.11% (inactive) and -9.79% (inactive)	inactive	inactive	inactive	inactive	inactive	–
O=C(c1cc(O)c(O)c(O)c1)c1ccc(O)c(O)c1O	inactive	inactive	inactive	inactive	-21.1% (inactive) and -21.4% (inactive) and -9.65% (inactive)	inactive	inactive	inactive	inactive	inactive	–
CCCCCCCCCC(=O)O	inactive	inactive	inactive	inactive	7.81% (inactive) and 12.5% (inactive)	inactive	inactive	inactive	inactive	inactive	–
Clc1ccc(Cl)c(Cl)c1Cl	inactive	inactive	inactive	inactive	0.667% (inactive) and -4.21% (inactive)	inactive	inactive	inactive	inactive	inactive	–
O=c1c(-c2ccc(O)cc2)coc2cc(O)ccc12	inactive	inactive	inactive	inactive	–	inactive	inactive	inactive	inactive	inactive	–
CN(CCOc1ccc(CC2SC(=O)NC2=O)cc1)c1ccccn1 (stereo not drawn)	inactive	inactive	inactive	inactive	-1.82% (inactive)	inactive	inactive	inactive	inactive	inactive	–
CS(=O)(=O)c1ccc([C@@H](O)[C@@H](CO)NC(=O)C(Cl)Cl)cc1	inactive	inactive	inactive	inactive	13.1% (inactive) and 7.93% (inactive)	inactive	inactive	inactive	inactive	inactive	–
Oc1ccc2ccccc2c1N=Nc1ccccc1	inactive	inactive	inactive	inactive	32.3% (inactive)	inactive	inactive	inactive	inactive	inactive	–
CC1CC(OC(=O)c2ccccc2O)CC(C)(C)C1 (stereo not drawn)	inactive	48.5 µM (active) and inactive	inactive	inactive	-10.4% (inactive) and -7.39% (inactive) and -13.1% (inactive)	inactive	inactive	inactive	inactive	inactive	–
Cc1cc(O)c2c(c1)C(=O)c1cc(O)cc(O)c1C2=O	inactive	inactive	inactive	inactive	–	inactive	inactive	inactive	inactive	inactive	–
OC[C@@H](O)[C@H](O)[C@H](O)[C@@H](O)CO	inactive	inactive	inactive	inactive	7.24% (inactive) and 7.63% (inactive)	inactive	inactive	inactive	inactive	inactive	–
CNC[C@H](O)[C@@H](O)[C@H](O)[C@H](O)CO	inactive	inactive	–	inactive	8.02% (inactive) and 0.166% (inactive)	inactive	inactive	inactive	inactive	inactive	–
C=C1C2CCC(C2)C1(C)C (stereo not drawn)	inactive	inactive	inactive	inactive	-3.35% (inactive) and 5.02% (inactive)	inactive	inactive	inactive	inactive	inactive	–
S=c1nc[nH]c2nc[nH]c12	inactive	inactive	inactive	inactive	–	inactive	inactive	inactive	inactive	inactive	16.9 µM (active)
C=C(C#N)C(=O)OCC	inactive	inactive	inactive	inactive	-3.09% (inactive) and 0.0188% (inactive)	inactive	inactive	inactive	inactive	inactive	–
O=C(Cl)c1c(Cl)c(Cl)c(C(=O)Cl)c(Cl)c1Cl	inactive	inactive	inactive	inactive	8.71% (inactive) and 13.6% (inactive)	inactive	inactive	inactive	inactive	inactive	–
O=S(=O)(O)c1cc(S(=O)(=O)O)c2c(N=Nc3ccccc3)c(O)ccc2c1	inactive	inactive	inactive	inactive	-20.2% (inactive)	inactive	inactive	inactive	inactive	inactive	–
CC[Si](OC(C)=O)(OC(C)=O)OC(C)=O	inactive	inactive	inactive	inactive	13.5% (inactive) and 2.5% (inactive)	inactive	inactive	inactive	inactive	inactive	–
C=C(C)C(=O)OCCCCCC	inactive	inactive	inactive	inactive	7.72% (inactive) and -0.816% (inactive)	inactive	inactive	inactive	inactive	inactive	–
